{"source": "PubChem BioAssay AID624305", "about": "(National Center for Advancing Translational Sciences (NCATS), 2012)", "note": "Records with an inconclusive call do not appear. A number with no mark means an inactive call. Calls of active or inactive are those of the source. Calls follow the shape of the dose curve; as a rule, active = well fitted activation curve with a large enough effect; inconclusive = small, poorly fitted or top-dose-only effect; inactive = no such curve, though single readings can be large or run the other way. Potency is read from the fitted curve at half-maximal effect."}
{"assay": "qHTS assay for re-activators of p53 using a Luc reporter: Hit Validation; also: nearly all actives have a fitted effect of over 75% in size; as to activation: 0% is about no effect", "details": "p53-responsive luciferase reporter cells, luminescence, H1299 line expressing heat-sensitive Ala138Val p53; series mostly up to 46.1 µM; activation: at the top concentration", "summary_of_the_method": "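Hit confirmation with a 1:5 dilution series, at 37 deg C for 24 hrs, in H1299 cells co-expressing temperature-sensitive p53-A138V and p53-responsive luciferase. Nocodazole served as control; luminescence read after 10 min with detection reagent.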"}
{"smiles": "c1ccc(-n2ncc3c(N4CCCCC4)ncnc32)cc1", "Potency": "1.16 µM (active)"}
{"smiles": "Cc1nonc1NCn1nnc2ccccc21", "activation": "7.94% [at 9.22 µM]"}
{"smiles": "COc1cccc(NC(=O)CSC2=C(C#N)C(c3ccco3)C3=C(CCCC3=O)N2)c1", "note": "(stereo not drawn)", "activation": "8.33%"}
{"smiles": "COCCn1c(C)cc(C(=O)CSc2nc3ccccc3s2)c1C", "activation": "130% [at 9.22 µM]"}
{"smiles": "CC(Cc1ccccc1)NC(=O)c1ccc([N+](=O)[O-])cc1", "note": "(stereo not drawn)", "Potency": "2.59 µM (active)"}
{"smiles": "CCN(CC)C(=O)CSc1ncnc2c(-c3cccs3)nsc12", "activation": "20.3%"}
{"smiles": "Cc1ccc(/C=C(\\C#N)C(=O)NCC2CCCO2)o1", "note": "(stereo not drawn)", "activation": "65.6%"}
{"smiles": "CCOC(=O)c1[nH]nc(C(=O)c2ccc(Br)cc2)c1O", "activation": "-94.3%"}
{"smiles": "COc1cccc(C2(c3cccc(OC)c3)CC2C(=O)Nc2cccc3ccccc23)c1", "note": "(stereo not drawn)", "activation": "-28.6%"}
{"smiles": "c1ccc(-c2nnc(-c3ccccn3)nc2NC2CCCCC2)cc1", "Potency": "18.4 µM (active)"}
{"smiles": "COc1ccc(-c2nc(-c3ccc(NC(=O)c4ccncc4)cc3)no2)cc1OC", "activation": "-19.3%"}
{"smiles": "COc1ccc(/C(N)=N/OC(=O)c2cccs2)cc1", "Potency": "5.17 µM (active)"}
{"smiles": "COc1ccccc1C(=O)O/N=C(\\N)c1ccccc1Cl", "activation": "-84.4%"}
{"smiles": "N#C/C(Cn1c[n+](NC(=O)Nc2ccccc2)cn1)=N/O", "activation": "33.3%"}
{"smiles": "c1ccc2nc(-c3ccc(N4CCOCC4)cc3)ccc2c1", "Potency": "0.164 µM (active)"}
{"smiles": "CCCN1CCC(NC(=O)Cc2ccc(C)cc2)CC1", "activation": "-2.6%"}
{"smiles": "COc1ccccc1-c1cc(C(=O)Nc2cc(C)on2)no1", "Potency": "16.4 µM (active)"}
{"smiles": "O=C(O)c1ccc(N/N=C/c2ccc3ncccc3c2)cc1", "Potency": "0.184 µM (active)"}
